Inconclusive results are not listed. A call without a number means that no potency is given here. Calls of active or inactive are those of the source. Calls follow the shape of the dose curve; as a rule, active = well fitted inhibition curve with a large enough effect; inconclusive = small, poorly fitted or top-dose-only effect; inactive = flat fitted curve, though single readings scatter. Numbered stars: 1 amine (or outer) side, 2 acyl side, 3 side chain; on linkers, the order of the positions; unused ones are H or OH. Bridge positions count the residues as written; N and C are the ends. Square brackets hold non-standard residues; d marks the D form. Peptide text beside a SMILES is read from it. * marks the point of attachment. ξ: configuration not given here. ΔAla(E,3-NHCONH2) = NC(=O)N/C=C(/N)C(=O)O; X1 = NC1=NCCC(C(N[*:1])C(=O)[*:2])N1; ξβ3hOrn = NCCCC(N)CC(=O)*; Dap = NC[CH](N)C(=O)O

Experimental findings from PubChem BioAssay (NCATS) are described below.

Chain of Ubiquitin carboxyl-terminal hydrolase 1 (Homo sapiens) (O94782 whole entry, looked up): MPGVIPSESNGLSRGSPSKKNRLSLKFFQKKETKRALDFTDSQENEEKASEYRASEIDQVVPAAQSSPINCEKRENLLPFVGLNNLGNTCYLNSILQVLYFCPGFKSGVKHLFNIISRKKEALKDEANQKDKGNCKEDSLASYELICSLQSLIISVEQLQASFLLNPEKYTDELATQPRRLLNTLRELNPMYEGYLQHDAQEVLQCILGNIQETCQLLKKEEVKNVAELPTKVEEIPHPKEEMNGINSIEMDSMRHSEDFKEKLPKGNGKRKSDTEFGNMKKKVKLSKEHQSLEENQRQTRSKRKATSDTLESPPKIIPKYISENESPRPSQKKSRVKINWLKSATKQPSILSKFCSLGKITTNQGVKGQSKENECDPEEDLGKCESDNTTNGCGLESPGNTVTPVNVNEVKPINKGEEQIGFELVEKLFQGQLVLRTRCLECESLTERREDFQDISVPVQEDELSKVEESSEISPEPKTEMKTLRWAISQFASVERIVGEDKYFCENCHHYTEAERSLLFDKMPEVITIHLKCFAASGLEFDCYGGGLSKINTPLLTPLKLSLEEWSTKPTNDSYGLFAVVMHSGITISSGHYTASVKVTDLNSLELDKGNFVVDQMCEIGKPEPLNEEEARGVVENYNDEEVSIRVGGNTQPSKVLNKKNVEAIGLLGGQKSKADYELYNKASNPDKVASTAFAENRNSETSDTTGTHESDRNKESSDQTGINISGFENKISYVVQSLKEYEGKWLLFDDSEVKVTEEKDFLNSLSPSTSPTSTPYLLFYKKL

This test concerns the target Ubiquitin carboxyl-terminal hydrolase 1 (Homo sapiens) (UniProt O94782). As to the kind of experiment: Inhibitors of USP1/UAF1: Pilot qHTS (AID 504865).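 Also: rhodamine fluorescence freed from ubiquitin-rhodamine substrate followed over time; top concentration of the series differs between compounds; nearly all actives have a fitted effect of over 35% in size.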 As to conditions: purified USP1/UAF1, Ub-rhodamine cleavage fluorescence; series mostly up to 114 µM. Put shortly:
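USP1/UAF1 complex (1nM) preincubated with compound 15 min at room temperature, then Ub-Rho substrate (150nM final) added. Fluorescence read kinetically at 480/540 nm, 6 reads every 60 seconds. Buffer: 50mM HEPES pH 7.8, 0.5mM EDTA, 0.1 mg/ml BSA, 1mM TCEP, 0.01% Tween-20.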
(Quantitative high-throughput screening tests each substance at several concentrations.)
As to `CC1CC[C@@]2(OC1)OC1CC3C4CC[C@H]5CC(O)CC[C@@]5(C)C4CC[C@]3(C)C1C2C` (stereo not given in full), the Potency result is “inactive”. In the case of `CC(=O)OCC(=O)[C@@]1(O)CCC2C3CCC4=CC(=O)CC[C@@]4(C)[C@]3(F)C(O)C[C@]21C` (stereo not given in full) it was “inactive”. Next, `CC(CCC(=O)O)C1CCC2C3CC(O)[C@@H]4CC(O)CC[C@]4(C)C3CC[C@@]12C` (stereo not given in full): “inactive”; `CC1CCC(C(C)(C)O)CC2=C1CCC2C` (stereo not given): “inactive”; `NCCC(O)C(=O)NC1C[C@@H](N)[C@H](O[C@@H]2OC(CN)C(O)C(O)C2O)C(O)[C@H]1O[C@H]1OC(CO)C(O)C(N)C1O` (stereo not given in full): “inactive”.

Consider `CC(C)CC(NC(=O)CN)C(=O)NC(Cc1ccccc1)C(=O)O` (stereo not drawn) (H-Gly-Leu-Phe-OH; configuration not given here), for which the Potency result was “inactive”.

As to `CC(=O)OC1CCC2(C)C(=CC=C3C2CCC2(C)C3CCC2C(C)/C=C/C(C)C(C)C)C1(C)C` (stereo not given), the Potency entry is “inactive”. In the case of `COc1cc2c3cc1Oc1cc(ccc1O)CC1c4c(cc(OC)c(O)c4Oc4ccc(cc4)CC3N(C)CC2)CC[N+]1(C)C` (stereo not given), the Potency entry was “inactive”. Next, `CCOC(=O)c1c(C)cc(O)c(C)c1O`: “inactive”; `CC1(C)OC2C(CO)OC(n3cnc4c(=O)[nH]c(N)nc43)C2O1` (stereo not given): “inactive”.

In the case of `COc1ccc(-c2cc(=O)c3c(O)c(OC)c(OC)c(OC)c3o2)cc1`, the Potency result is “inactive”. Regarding `NCCCC(N)CC(=O)NCC1NC(=O)C(CO)NC(=O)C(N)CNC(=O)C(C2CCN=C(N)N2)NC(=O)/C(=C\NC(N)=O)NC1=O` (stereo not drawn) (H-[Dap]S[Dap](ξβ3hOrn)[ΔAla(E,3-NHCONH2)][X1]; lactam 1-C; configuration not given here), the Potency entry was “inactive”. In the case of `COc1ccc(/C=C/c2cc(O)cc(O[C@H]3OC(CO)C(O)C(O)C3O)c2)cc1` (stereo not given in full) it was “inactive”. Next, `CC(=O)OCC(=O)[C@]1(O)C(OC(C)=O)CC2C3CCC4=CC(=O)C=C[C@@]4(C)[C@]3(F)C(O)C[C@]21C` (stereo not given in full): “inactive”. In the case of `COc1ccc(C2OC3C(CO)OC(n4cnc5c(=O)[nH]c(N)nc54)C3O2)cc1` (stereo not given) it was “inactive”; in that of `C[C@@]12CCC(O)C[C@H]1CCc1ccccc12` (stereo not given in full), “inactive”; in that of `CCOc1ccc(C(=O)c2ccc(OC)c(O)c2O)cc1`, “inactive”.

Take `CC(=O)NC(CC(=O)O)C(=O)NC(CCC(=O)O)C(=O)O` (stereo not drawn) (Ac-Asp-Glu-OH; configuration not given here): the Potency entry is “inactive”. For `CC1CCC(C(C)C)[C@H](OC(=O)c2ccccc2)C1` (stereo not given in full), the Potency result is “inactive”. In the case of `CC(C(=O)O)C1CCC2C3CC=C4CC(O)CC[C@@]4(C)C3CC[C@]12C` (stereo not given in full) it was “inactive”; in that of `CC1(C)OC2C[C@](O)(C(N)=O)C[C@H](O)[C@H]2O1` (stereo not given in full), “inactive”; in that of `OCC1OC(n2cnc3c(NCc4ccco4)ncnc32)C(O)C1O` (stereo not given), “inactive”. In the case of `[N-]=[N+]=NCC1OC(n2cnc3c(=O)[nH]c(N)nc32)C(O)C1O` (stereo not given) it was “inactive”. In the case of `COc1ccc(-c2cc(=O)c3c(O)cc(O[C@@H]4OC(COC5OC(C)C(O)C(O)[C@@H]5O)C(O)C(O)C4O)cc3o2)cc1` (stereo not given in full) it was “inactive”; in that of `CC(=O)C1CCC2C3CC=C4CC(O)CC[C@@]4(C)C3CC[C@]12C` (stereo not given in full), “inactive”; in that of `CC1CC[C@@]2(OC1)OC1CC3C4CC=C5CC(O)CC[C@@]5(C)C4CC[C@]3(C)C1C2C` (stereo not given in full), “inactive”. As to `CC1CCC(C(C)C)[C@H](O)C1` (stereo not given in full), the Potency result was “inactive”. As for `CC(=O)OCC(=O)C1CCC2C3CC=C4CC(O)CC[C@@]4(C)C3CC[C@]12C` (stereo not given in full), the Potency entry is “inactive”.

On to `CCC1OC(=O)C(C)[C@@H](O[C@H]2C[C@@](C)(OC)C(O)C(C)O2)C(C)[C@@H](O[C@@H]2OC(C)CC(N(C)C)C2O)[C@](C)(O)CC(C)/C(=N\OCOCCOC)[C@H](C)C(O)[C@]1(C)O` (stereo not given in full), for which the Potency entry is “inactive”.

For `C/C=C1\C2C=C(C)C[C@@]1(N)c1ccc(=O)[nH]c1C2`, the Potency result was “inactive”. Next, `CC(C)(O)CCC(O)[C@@](C)(O)C1CC[C@]2(O)C3=CC(=O)C4CC(O)C(O)C[C@]4(C)C3CC[C@]12C` (stereo not given in full): “inactive”; `C=C(C)C1CC=C(CO)CC1` (stereo not given): “inactive”. Next, `CC1CCC2(OC1)OC1CC3C4CC[C@@H]5CC(O)CC[C@@]5(C)C4CC(=O)[C@]3(C)C1C2C` (stereo not given in full): “inactive”.

For `CC(=O)NC1C(O)C[C@@](O)(C(=O)O)OC1[C@@H](O)C(O)CO` (stereo not given in full), the Potency entry is “inactive”. Next, `O=C(Cc1ccccc1)NO`: “inactive”; `CCC(C(N)=O)c1ccccc1` (stereo not given): “inactive”; `CC1=C2C(O)C(=O)OC3CC4C(C)(C)C(=O)C=C[C@]4(C)C(CC1)[C@@]23C` (stereo not given in full): “inactive”. Take `O=C(O)c1cc2cc(Cl)ccc2[nH]1`: the Potency result is “inactive”. Next, `CC(C)CC(N)C(=O)NC(C)C(=O)O` (stereo not given): “inactive”.

`NCC1CCCCC1CC(=O)O` (stereo not given): the Potency result is “inactive”.
